Measured values published in PubChem BioAssay (NCI).
This is part of a sample that, as a whole, favours compounds with a hit. Of some 79,000 tested, about 15% had one in any assay. Calls of active or inactive are those of the source. No stated cut-off is given here; in the data, active means growth inhibition above about 70%; inactive means the rest.

Key:
[1] = NCI Yeast Anticancer Drug Screen. Data for the rad50 strain (AID 155);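 further: 0% = growth of vehicle-only cultures of the same strain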; conditions: S. cerevisiae rad50 strain growth inhibition; at 50.0 µM; active compounds read high
Method in brief: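 Genetically altered yeast (DNA repair pathway); compound treatment; growth inhibition vs vehicle ctrl.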

[2] = NCI Yeast Anticancer Drug Screen. Data for the mec2-1 strain (AID 157); conditions: S. cerevisiae mec2-1 strain, at 50.0 µM, active compounds read high
Method in brief: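 Yeast mec2-1 mutant treated with compound. Readout: growth inhibition vs vehicle controls.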

[3] = NCI Yeast Anticancer Drug Screen. Data for the sgs1 mgt1 strain (AID 161);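 further: 0% = growth of cultures given vehicle only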; conditions: S. cerevisiae sgs1 mgt1 strain, at 50.0 µM, active compounds read high
Method in brief: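 Read-out: growth inhibition vs vehicle controls. Cells: mutant yeast strain deficient in DNA damage repair.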

[4] = NCI Yeast Anticancer Drug Screen. Data for the cln2 rad14 strain (AID 165);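 further: 0% = growth equal to vehicle treated cultures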; conditions: S. cerevisiae cln2 rad14 strain, at 50.0 µM, active compounds read high
Method in brief: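 cln2 rad14 yeast strain; compound exposure; growth inhibition read vs vehicle controls.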

[5] = NCI Yeast Anticancer Drug Screen. Data for the bub3 strain (AID 167); conditions: S. cerevisiae bub3 mutant strain, at 50.0 µM, active compounds read high
Method in brief: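 Yeast carrying a defined mutation is treated with each compound, and growth is compared with that of vehicle-exposed cells to give inhibition.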

[6] = NCI Yeast Anticancer Drug Screen. Data for the mlh1 rad18 strain (AID 175); conditions: S. cerevisiae mlh1 rad18 strain growth inhibition; at 50.0 µM; active compounds read high
Method in brief: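 Yeast w/ defined DNA-repair lesions; compound exposure; growth vs vehicle controls → % inhibition.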

Measured: growth inhibition

CN1CCC(n2[nH]c(-c3ccccc3)c(Cc3ccccc3)c2=O)CC1
inactive: [1] 3.3% | [2] -40.6% | [3] -13.3% | [4] 10.6% | [5] -15.1% | [6] 5.7%

NC(=O)C1N=NSC1NC(=O)c1ccc([N+](=O)[O-])cc1 (configuration not stated)
inactive: [1] 1.8% | [2] -5.6% | [3] -8.9% | [4] 6.65% | [5] -9.15% | [6] 5.45%

CC1CCC2C(C)C3C(CC4C5CC=C6CC(O)CCC6(C)C5CCC43COC(=O)c3ccccc3)N2C1 (configuration not stated)
inactive: [1] 44.4% | [2] 16.8% | [3] 55.8% | [4] 21.4% | [5] 5.95% | [6] 42.6%

COC1OC2COC(C2O)C1OS(=O)(=O)c1ccc(C)cc1 (configuration not stated)
inactive: [1] -3.2% | [2] 9.7% | [3] 9.2% | [4] -46.1% | [5] -12.3% | [6] -13.3%

Cc1cccc(C(=O)NCC(=O)O)c1
inactive: [1] -13.8% | [2] -3.7% | [3] -9.9% | [4] -85.5% | [5] 4.5% | [6] -9.7%

O=C1CC(=O)C(Br)=C1Br
active: [1] 99.5% | [2] 99.5% | [3] 99.5% | [4] 99.3% | [5] 99.4% | [6] 99.5%

Cc1nc2ccccc2nc1CC(=O)c1ccccc1
inactive: [1] 43.3% | [2] 15.3% | [3] 48% | [4] 18.5% | [5] 54.4% | [6] 43.5%

C[N+]1=C(/C=C/c2ccnc3c(O)cccc23)C(C)(C)c2ccccc21
inactive: [1] 10% | [2] 11.2% | [3] 2.45% | [4] -60.4% | [5] -6.4% | [6] 8.65%

COc1ccc(C2C(Cl)C(=O)N2NC(=O)Cc2ccccc2)cc1 (configuration not stated)
inactive: [1] -10.6% | [2] -11.9% | [3] -7.3% | [4] 8.95% | [5] -10.9% | [6] 12.6%

S=C(CC(=S)N1CCOCC1)N1CCOCC1
inactive: [1] -15.1% | [2] -1.5% | [3] -10.5% | [4] -14.7% | [5] -11.7% | [6] -1.75%

O=C(Nc1ccccc1)C(c1ccccc1)N(Nc1ccccc1Cl)c1ccccc1Cl (configuration not stated)
inactive: [1] 28.8% | [2] 10.8% | [3] 17.1% | [4] 7.05% | [5] -5% | [6] 25%

COC(=O)CC[N+]1=CCC(c2ccccc2)(c2ccccc2)O1
inactive: [1] -9.55% | [2] -24.9% | [3] -20.8% | [4] 5.8% | [5] -15.9% | [6] -7.65%

Nc1ccc(Cc2ccc(N)c(Br)c2)cc1Br
inactive: [1] -0.75% | [2] 13.9% | [3] 25.1% | [4] -19.3% | [5] -14.8% | [6] 32.4%

CC(CC(C)(C)C)C(=O)O (configuration not stated)
inactive: [1] -4.05% | [2] -5.75% | [3] 2.55% | [4] 1.2% | [5] 6.85% | [6] 7.25%

CC(=O)NC1C(OC2C(CO)OC(OCC3OC(n4ccc(N)nc4=O)C(O)C3O)C(NC(C)=O)C2O)OC(CO)C(O)C1O (configuration not stated)
active: [6] 89.2%
inactive: [1] 31.9% | [2] 48.4% | [3] 2.1% | [4] -16.2% | [5] -3.45%

CCOC(=O)C(C(=O)OCC)C(NC(=O)Nc1cc(C(F)(F)F)ccc1OC)(C(F)(F)F)C(F)(F)F
inactive: [1] 23.1% | [2] 11.6% | [3] 11.4% | [4] 3.45% | [5] 21.6% | [6] 24.8%

[N-]=[N+]=CC(=O)c1cc(-c2ccccc2)nc2c(-c3ccccc3)cccc12
inactive: [1] 55.8% | [2] 18.8% | [3] 54% | [4] 31.8% | [5] 62.8% | [6] 59.1%

C/C1=C/C(C)CC(C)OC(=O)C(C)NC(=O)C(Cc2ccc(O)c(I)c2)N(C)C(=O)C(C)NC(=O)C(C)C1 (configuration not stated)
inactive: [3] 52.4%
active: [1] 92.8% | [2] 93.7% | [4] 90.7% | [5] 92.8% | [6] 91.2%

CCOC(=O)C1C(=O)CC(O)(c2ccccc2)C(C(=O)OCC)C1c1ccc(OC)cc1 (configuration not stated)
inactive: [1] -17.9% | [2] -13.2% | [3] -6.65% | [4] -31.1% | [5] 6.95% | [6] -3.7%

COc1c(NC(=O)c2cccc(C(=O)Nc3cccc([N+](=O)[O-])c3OC)c2)cccc1[N+](=O)[O-]
inactive: [1] -30.6% | [2] -15.8% | [3] -19.9% | [4] -49.1% | [5] -0.7% | [6] -15.5%

N#CC1(N)c2ccccc2-c2ccccc21
inactive: [1] 34.8% | [2] 1.95% | [3] 3.4% | [4] 9.65% | [5] 3.65% | [6] 4.8%

CCOP(=O)(OCCN(C)C)C(c1ccccc1)c1ccccc1 (configuration not stated)
inactive: [1] 19.9% | [2] -3.85% | [3] -10.8% | [4] -6.25% | [5] -9.75% | [6] 34.6%

Nc1ncnc2c1ccn2Cc1c(F)cccc1Cl
inactive: [1] -0.8% | [2] -7.3% | [3] -10.9% | [4] -1.2% | [5] 6.05% | [6] -13.6%

CCc1cccc(C)c1NC(=O)C(=O)CC(=O)c1ccc(Cl)cc1Cl
inactive: [1] 26.9% | [2] 14.8% | [3] 7.65% | [4] -35.4% | [5] 2.15% | [6] 27.2%

Cc1c2ccccc2nc(CSCC(O)CO)[n+]1[O-] (configuration not stated)
inactive: [1] -8.4% | [2] 10.7% | [3] 12.3% | [4] -55.6% | [5] 14.4% | [6] 6.85%

COc1ccc(C[N+](C)(C)N)cc1OC
inactive: [1] -13.8% | [2] -18.2% | [3] -21.9% | [4] -9.7% | [5] -40.5% | [6] -34.1%

O=C(O)c1ccc(F)cc1C(=O)O
inactive: [1] 5.5% | [2] 6% | [3] 4.75% | [4] 5.25% | [5] 3.2% | [6] 1.45%

O=S(=O)(N/N=C/c1c(Cl)cccc1Cl)c1ccccc1
inactive: [1] 18.9% | [2] 12.1% | [3] 11.9% | [4] -9.35% | [5] 9.65% | [6] 31.5%

COc1ccc(OC)c(NC(=O)Nc2nccs2)c1
inactive: [1] 1.9% | [2] 42.9% | [3] 29.1% | [4] -5.25% | [5] 36.6% | [6] 32.5%

OCC1CCCC1
inactive: [1] 12.3% | [2] -18.4% | [3] -0.05% | [4] -2.95% | [5] -1.5% | [6] 9.7%

CCOP(=O)(OCC)C1=C(P(=O)(OCC)OCC)C(F)(F)C1(F)F
inactive: [1] -9.35% | [2] -5% | [3] -6.7% | [4] -13.1% | [5] -0.95% | [6] -6.3%

[Cl][Pd][Cl].[NH-]c1ccc(/C=C2\C=Cc3ccccc32)cc1.[NH-]c1ccc(/C=C2\C=Cc3ccccc32)cc1
inactive: [2] 32.8% | [4] 47.4%
active: [1] 89.5% | [3] 83.7% | [5] 75.5% | [6] 79.3%

CCOP(=O)(OCC)/C(C#N)=C/c1cccc([N+](=O)[O-])c1
inactive: [1] -14.2% | [2] 2.5% | [3] -4.85% | [4] 3.85% | [5] -6.55% | [6] 9.25%

O=[N+]([O-])c1ccc(OCc2ccc(CBr)cc2)c(Cl)c1
inactive: [1] 4.1% | [2] 29.6% | [3] 15.4% | [4] -13.7% | [5] 16% | [6] 22.5%

CCOC(=O)c1c[nH]c(=S)n(C)c1=O
inactive: [1] -6.6% | [2] -10.2% | [3] -6.65% | [4] -14.1% | [5] 0.4% | [6] 2.1%

COc1ccc2nc3cc(Cl)ccc3c(NCCCC3CCCN4CCCCC34)c2c1 (configuration not stated)
inactive: [1] 50% | [2] 40.5% | [3] 2% | [4] 6.15% | [5] 11.7% | [6] 38.4%

O=S1(=O)OCCOS(=O)(=O)C1F
inactive: [1] -69% | [2] -4.65% | [3] -22.4% | [4] -23.2% | [5] -5.35% | [6] -16.1%
